In the library only some 0.71% were active in any assay of this set; here they are far more common.
hiPSC survival: hiPSC single-cell survival enhancement. ATPlite luminescence; 100% = ROCK inhibitor wells, 0% = DMSO. survival enhancement, % at 20 µM. 0.044% of 360,000 active; in the data active = survival enhancement above about 18%;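 note: cells exposed to compounds for 16 hours before the ATP read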
H9c2 TAG inh: triacylglycerol accumulation inhibition | inhibition, % at 12.5 µM | 0.66% of 230,000 active | H9c2 cells, Nile Red lipid (TAG) fluorescence; cells loaded with 200 µM oleic acid;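 active = pattern-corrected inhibition of lipid staining of at least 50% with the nuclear-stain viability signal not falling by more than 50%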;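 note: 0% = DMSO wells and 100% = triacsin C control wells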
MIN6 prolif-1: inducers of beta-cell replication in MIN6 cells. MIN6 cells proliferation, ATPlite luminescence, 48 h; cells starved in 0.2% serum; 100% = growth in 10% serum. proliferation, % at 10 µM. 0.29% of 330,000 active;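 active = compounds whose signal lies at least 3.5 SD above the mean of all wells on their plate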;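 note: 0% = DMSO-treated cells in low-serum medium and 100% = 10% serum control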
MIN6 prolif-2: MIN6 beta-cell replication induction, confirmed; shares compounds with MIN6 prolif-1; MIN6 beta-cell proliferation, ATPlite luminescence, 48 h; cells kept in 0.2% serum; scaled between 0.2% and 10% serum; proliferation increase, % at 50 µM; 920 tested, under 10 active; AID 463095;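 active = proliferation increase above 40% at any of the four tested concentrations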
* = called active by the depositor; . = no result shown; ! = not active in a repeat.

SMILES	hiPSC survival	H9c2 TAG inh	MIN6 prolif-1	MIN6 prolif-2
NC(=O)C1CCN(CC(=O)Nc2ccccc2Sc2ccccc2)CC1	0	.	7.1*	-3
O=C(c1ccc(F)cc1)c1cnc(Nc2ccccc2)s1	-1	-2	-4	.
CC(=O)NC(=Cc1ccccc1)C(=O)N1CCCC1C(=O)O (stereo unspecified)	1	-7	.	.
CCCCn1nnnc1C(c1cc2ccccc2o1)N1CCN(c2cc(C)nc3ccccc23)CC1 (stereo unspecified)	-1	.	.	.
COc1cccc(NC(=O)N(C)C[C@H]2Oc3cc(C#Cc4ccncc4)ccc3S(=O)(=O)N([C@H](C)CO)C[C@H]2C)c1	9	8	.	.
O=C(OCCc1cc2ccccc2c(=O)o1)N1CCOCC1	1	5	-2	.
O=C(OCCCc1cc2ccccc2c(=O)o1)N1CCOCC1	-3	-15	7.8*	4
COCCNC(=O)C1(C)CCCN(CCOc2ccc(Cl)cc2)C1 (stereo unspecified)	-1	-6	.	.
Cc1ccc(-c2nc3cc(C)c(Br)c(C)n3c2Cc2ccsc2)cc1	-1	.	.	.
C=CCOc1ccc(C2OC34CCCCC3C(C#N)(C#N)C2(C#N)C(=N)O4)cc1 (stereo unspecified)	-1	-5	2	.
CCN1CCN(Cc2ccc(NC(=O)c3ccc(C)c(NC(=O)c4ccc5n[nH]nc5c4)c3)cc2C(F)(F)F)CC1	2	21	-3	.
NC(=O)C1CCN(CC(=O)Nc2ccccc2Sc2ccc(Cl)cc2)CC1	-1	.	0	.
COc1ccc(NC(=O)/C(C#N)=C/c2ccc(OCCN3CCOCC3)c(OC)c2)c(OC)c1	0	.	11*	-2
Nc1nc(Nc2ccc(Cl)cc2)nc(NCCO)c1[N+](=O)[O-]	1	13	15*	4
NC(=O)c1[nH]cnc1N	2	-6	12*!	-1
CCn1cc(C(=O)NCCCN(C)c2ccccc2)c(=O)c2cc(S(=O)(=O)N(C)C)ccc21	2	37	4	.
COC(=O)CNC(=O)COC(=O)/C=C/c1ccc2ccccc2n1	1	-7	10*	-5
COCCCNC(=O)C[C@@H]1C[C@@]2(C(=O)OC)CCCCC=C2N(Cc2ccco2)C1=O	0	.	.	.
CS(=O)(=O)N1CCC(C(=O)NCc2ccco2)CC1	2	.	7.7*	-3
O=C(Nc1cccc(Cl)c1)Nc1ccnc(-c2cccnc2)n1	1	18	11*	5
COCCNC(=O)C(c1ccc(F)cc1)N(Cc1ccccc1)C(=O)CCC(=O)Nc1ccccn1 (stereo unspecified)	2	.	0	.
OCCC1CN(Cc2ccccc2O)CCN1CCc1ccccc1 (stereo unspecified)	-2	16	7.9*	-3
O=S(=O)(c1ccc(Br)cc1Cl)N1CCN(CCO)CC1	0	-7	-2	.
Cc1noc(C)c1CSc1nc2ccccc2c(=O)n1-c1ccccc1	4	18	0	.
COc1cnn(-c2ccc(F)cc2)c(=O)c1Br	0	7	-1	.
SMILES	hiPSC survival	H9c2 TAG inh	MIN6 prolif-1	MIN6 prolif-2
O=C(/C=C/[C@H]1O[C@@H](n2ccc(=O)[nH]c2=O)[C@H](O)[C@@H]1O)NCCN1CCOCC1	-1	.	.	.
Cc1ccc(S(=O)(=O)NCC(=O)OCc2cc(=O)oc3cc(C)ccc23)cc1	5	6	-1	.
Cc1ccc2c(c1)cc(CN(Cc1ccc3c(c1)OCO3)C(=O)c1ccccc1)c1nnnn12	-1	-4	8.0*	-3
Cc1nc(N)c(C#N)c(-c2ccccc2)c1C	1	2	5.9*	3
Cc1ccc(S(=O)(=O)N(C)C)cc1NC(=O)COC(=O)c1n[nH]c(=O)c2ccccc12	0	-4	11*	1
CN1C(=O)c2cccc3c(Cl)ccc(c23)C1=O	-4	.	6.9*	-1
CCOC(=O)c1c(C)[nH]c(C)c1C(=O)CSc1nc2ccccc2n1CCC#N	2	.	2	.
Cc1ccc(CSc2nnc(-c3ccccn3)n2C)cc1	1	-117	7.1*	-4
CN(c1ccccc1)c1nc(N2CCCC2)nc(-n2ccnc2)n1	6	24	-3	.
Cc1c(NC(=O)C(C)OC(=O)CCc2c[nH]c3ccccc23)c(=O)n(-c2ccccc2)n1C (stereo unspecified)	0	-20	12*	0
Cc1cc(C)nc(NS(=O)(=O)c2ccc(NC(=O)CCN3C(=O)c4ccccc4C3=O)cc2)n1	-2	.	8.2*	0
COc1ccc(C(O)c2nc(-c3ccc(F)c(Cl)c3)cs2)cc1 (stereo unspecified)	3	-28	.	.
CCNC(=O)/C(C#N)=C/c1c(N2CCN(c3ccccc3)CC2)nc2c(C)cccn2c1=O	0	.	3	.
CN1OC[C@@H]2CN[C@H](c3ccc(-c4cccc(F)c4)cc3)C[C@@H]21	-1	41	.	.
COc1ccc(C2=NOC(COc3ccc4c(C)cc(=O)oc4c3)C2)c(OC)c1 (stereo unspecified)	1	10	-2	.
O=C(NC1CCCCC1)C1c2ccccc2OCC(=O)N1CCc1c[nH]c2ccccc12 (stereo unspecified)	-1	.	.	.
O=C(N/N=C/c1ccc(Cl)cc1)c1ccc2nc[nH]c2c1	-3	-7	.	.
COc1cccc2sc(NN)nc12	0	20	0	.
CCOC(=O)c1c(-c2cccs2)csc1NC(C)=O	2	4	13*	-6
CCCCn1nnnc1C(c1cccc2ccccc12)N1CCN(C/C=C/c2ccccc2)CC1 (stereo unspecified)	0	.	.	.
Cc1c(-c2ccccc2)nc(N)c(C#N)c1-c1ccco1	-2	.	0	.
CSc1nc(N)nc(SCC(=O)C(C)(C)C)c1C#N	5	-16	-1	.
CCCCNc1ccc(S(N)(=O)=O)cc1[N+](=O)[O-]	.	.	6.0*	-3
CSc1ccccc1NC(=O)CN(Cc1ccc(Cl)cc1)S(C)(=O)=O	0	.	5.0*	-6
Cc1cc(NC(=O)CCSc2nc(-c3ccco3)cc(C(F)(F)F)n2)no1	3	16	-1	.
SMILES	hiPSC survival	H9c2 TAG inh	MIN6 prolif-1	MIN6 prolif-2
CCCCCCCCN1C(=O)[C@H](CC(=O)N2CCN(C(=O)C3CC3)CC2)C[C@@]2(C(=O)OCC)CCCC=C12	0	.	.	.
CCOc1cc(/C=N/n2nnnc2N)ccc1OCc1c(C)no[n+]1[O-]	0	-3	0.0*	3
O=C(CS(=O)(=O)c1ccc(Br)cc1)N1CCOCC1	-1	-9	11*	-3
COC(=O)c1ccc(NC(=O)c2ccc3nsnc3c2)cc1	3	.	1	.
CCOC1=C2[C@H](c3ccccc3)N(S(=O)(=O)c3ccc(C)cc3)[C@H](C(C)C)[C@H]2n2c(=O)n(-c3ccccc3)c(=O)n2C1	-1	.	.	.
CC(C)c1ccc(NC(=O)CCNS(=O)(=O)c2cccc3nsnc23)cc1	-2	.	4.6*	-5
COc1cc(CC(=O)NCCCc2ccccc2)cc(OC)c1OC	0	.	6.0*	-2
COc1ccc(CNc2cc(C)ccc2C)c(OC)c1OC	1	.	9.2*	-4
CCOC(=O)c1ccc(Nc2ncnc3c2cnn3C)cc1	-1	.	-2	.
CC1=CC(C)(C)Nc2ccc(OC(=O)CN3C(=O)c4cccc5cccc(c45)C3=O)cc21	-3	.	.	.
CCCCC(=O)N(C)c1c(CC)nc2c(OCC(=O)N(C)C)cccn12	-1	8	.	.
COc1cccc(C(O)c2nc(-c3cncnc3)cs2)c1 (stereo unspecified)	4	8	.	.
CCCCCCNC(=O)Nc1ccccc1	0	.	8.2*	-4

Screening results as filed in PubChem BioAssay.
